Assay results taken from the supplement of paper PMC13172266.
Where a name gives a salt, the structure may show the parent alone.

System: U2932 TK216-resistant clone 3
Experiment: cell proliferation relative to vehicle (% of vehicle); higher = less growth inhibition
Details: 50 nM; 72 h
Outline: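 A targeted inhibitor library of 348 compounds was tested on the ABC-DLBCL line U2932, both parental and two clones made resistant to an ETS-targeting agent by repeated exposure over almost a year. Cells were grown at 37°C and 5% CO2 in medium with 10% FBS, then treated at 500 nM or 50 nM for 72 h. MTT was added for 4 h, stopped with 25% SDS, and absorbance was read on a Cytation 3. Proliferation is reported as percent of proliferating cells relative to vehicle (DMSO).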

Row | Structure (SMILES) | cell proliferation
1 | O=C1NC(=O)C(c2ccccc2[N+](=O)[O-])=C1Nc1ccc(O)c(Cl)c1 | 110
2 | C[S+]([O-])c1ccc(-c2nc(-c3ccc(F)cc3)c(-c3ccncc3)[nH]2)cc1 (stereo not given) | 93.4
3 | CCC[C@H](Nc1nc(-c2ccc(NC(=O)NCC)c(OC)c2)ncc1C)c1cccnc1 [CYT997 (Lexibulin)] | 8
4 | CC1(C)CNc2cc(NC(=O)c3cccnc3NCc3ccncc3)ccc21 [Motesanib Diphosphate (AMG-706)] | 104
5 | Cc1nnc(C(C)C)n1C1C[C@H]2CC[C@@H](C1)N2CC[C@H](NC(=O)C1CCC(F)(F)CC1)c1ccccc1 (stereo in doubt) [Maraviroc] | 96
6 | Nc1ccc(C(=O)Nc2cccc(-c3nc(N4CCOCC4)c4oc5ncccc5c4n3)c2)cn1 | 102
7 | CCCC(CCC)C(=O)O [Valproic acid sodium salt (Sodium valproate)] | 103
8 | N#Cc1c(Oc2ccc(F)c(NC(=O)Cc3cccc(C(F)(F)F)c3)c2)ccc2nc(NC(=O)C3CC3)sc12 | 107
9 | Oc1ccc(/C=C/c2cc(O)cc(O)c2)cc1 [Resveratrol] | 102
10 | CC1(C)CCC(CN2CCN(c3ccc(C(=O)NS(=O)(=O)c4ccc(NCC5CCOCC5)c([N+](=O)[O-])c4)c(Oc4cnc5[nH]ccc5c4)c3)CC2)=C(c2ccc(Cl)cc2)C1 | 84.4
11 | CO[C@H]1C[C@@H]2CC[C@@H](C)[C@@](O)(O2)C(=O)C(=O)N2CCCC[C@H]2C(=O)O[C@H]([C@H](C)C[C@@H]2CC[C@@H](OP(C)(C)=O)[C@H](OC)C2)CC(=O)[C@H](C)/C=C(\C)[C@@H](O)[C@@H](OC)C(=O)[C@H](C)C[C@H](C)/C=C/C=C/C=C/1C [Ridaforolimus (Deforolimus, MK-8669)] | 62.2
12 | CCC(C)(C)C(=O)O[C@H]1C[C@@H](C)C=C2C=C[C@H](C)[C@H](CC[C@@H]3C[C@@H](O)CC(=O)O3)[C@H]21 [Simvastatin] | 98.4
13 | Cc1cc(CS(=O)(=O)c2ccccc2)cc(OCc2ccc(CN3CCC[C@@H]3CO)cc2)c1 | 106
14 | Cn1c(Nc2ccc(C(F)(F)F)cc2)nc2cc(Oc3ccnc(-c4ncc(C(F)(F)F)[nH]4)c3)ccc21 | 98.8
15 | CC[C@H](Nc1ncnc2[nH]cnc12)c1nc2cccc(F)c2c(=O)n1-c1ccccc1 [CAL-101 (Idelalisib, GS-1101)] | 97.8
16 | COc1cc(F)c(F)c(Nc2ccc(I)cc2F)c1NS(=O)(=O)C1(C[C@H](O)CO)CC1 [Refametinib (RDEA119, Bay 86-9766)] | 105
17 | CC(=O)Nc1cccc(-n2c(=O)n(C3CC3)c(=O)c3c(Nc4ccc(I)cc4F)n(C)c(=O)c(C)c32)c1 | 98.2
18 | O=C(O)CCNc1cc(N2CCc3ccccc3CC2)nc(-c2ccccn2)n1 | 105
19 | C[C@@H]1CCN(C(=O)CC#N)C[C@@H]1N(C)c1ncnc2[nH]ccc12 | 113
20 | COc1ccc(-c2ccc3ncc4c(c3c2)n(-c2ccc(N3CCNCC3)c(C(F)(F)F)c2)c(=O)n4C)cn1 | 30.9
21 | Clc1ccc(C2(c3ccc(-c4cn[nH]c4)cc3)CCNCC2)cc1 | 94.6
22 | O=C(CCCCCCNC(=O)c1cnc(N(c2ccccc2)c2ccccc2)nc1)NO [Rocilinostat (ACY-1215)] | 110
23 | CCCCCCCCCCCC1=C(O)C(=O)C=C(O)C1=O [Embelin] | 103
24 | COc1cc2ncnc(Oc3ccc(CC(=O)Nc4cnn(C(C)C)c4)cc3)c2cc1OC | 104
25 | C[C@H](NC(=O)/C(C#N)=C/c1cccc(Br)n1)c1ccccc1 | 109
26 | CO[C@H]1C[C@@H]2CC[C@@H](C)[C@@](O)(O2)C(=O)C(=O)N2CCCC[C@H]2C(=O)O[C@H]([C@H](C)C[C@@H]2CC[C@@H](OC(=O)C(C)(CO)CO)[C@H](OC)C2)CC(=O)[C@H](C)/C=C(\C)[C@@H](O)[C@@H](OC)C(=O)[C@H](C)C[C@H](C)/C=C/C=C/C=C/1C | 65
27 | CNC(=O)c1ccccc1Sc1ccc2c(/C=C/c3ccccn3)n[nH]c2c1 [Axitinib] | 102
28 | CCOC(=O)c1[nH]c2cc(Cl)ccc2c1C(C(=O)NC(C)(C)C)N(C=O)Cc1ccc(Cl)cc1 (stereo not given) | 103
29 | O=C(NC[C@H](O)CO)c1ccncc1Nc1ccc(I)cc1F | 95.7
30 | NC(=O)c1cccc2cn(-c3ccc([C@@H]4CCCNC4)cc3)nc12 [MK-4827(Niraparib) tosylate] | 109
